# Positions count from the first letter of the chain named. In all, about 16,000 sequences were measured (“ka relative to ugcaugu”: median about 0.096, highest 2% from about 0.35 on). What follows is part of a selection rich in the highest values, with near analogues and random picks from the rest.
# T1: RBFOX1 RRM RbFoxmut (Fox-RRM*) (Homo sapiens, UniProt Q9NWB1 109-208, R118D;E147R;N151S;E152T)
# T1 sequence: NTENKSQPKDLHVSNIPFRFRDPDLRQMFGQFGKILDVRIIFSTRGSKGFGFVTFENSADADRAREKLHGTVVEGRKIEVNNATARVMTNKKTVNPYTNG
# B1: GGGAUCG (DNA:RNA)
# RNA: GGGAGACCGGAAUUCAGAUUGUCCGGGAUCGUUAAAUCCCGUCGUAGCCACCA
# DNA 1: CAATCTGAATTCCGGTCTCCC
# DNA 2: TGGTGGCTACGACGGGATT
# B2: GGAUCGU (DNA:RNA)
# RNA: B1 RNA with G27A, A28U, U29C, C30G, G31U
# DNA 1: CAATCTGAATTCCGGTCTCCC
# DNA 2: TGGTGGCTACGACGGGATT
# B3: CGAUCGU (DNA:RNA)
# RNA: B1 RNA with G25C, G27A, A28U, U29C, C30G, G31U
# DNA 1: CAATCTGAATTCCGGTCTCCC
# DNA 2: TGGTGGCTACGACGGGATT
# B4: GGGAUUG (DNA:RNA)
# RNA: B1 RNA with C30U
# DNA 1: CAATCTGAATTCCGGTCTCCC
# DNA 2: TGGTGGCTACGACGGGATT
# B5: CGAUAUG (DNA:RNA)
# RNA: B1 RNA with G25C, G27A, A28U, U29A, C30U
# DNA 1: CAATCTGAATTCCGGTCTCCC
# DNA 2: TGGTGGCTACGACGGGATT
# B6: GGAUAUG (DNA:RNA)
# RNA: B1 RNA with G27A, A28U, U29A, C30U
# DNA 1: CAATCTGAATTCCGGTCTCCC
# DNA 2: TGGTGGCTACGACGGGATT
# B7: CGGAUCG (DNA:RNA)
# RNA: B1 RNA with G25C
# DNA 1: CAATCTGAATTCCGGTCTCCC
# DNA 2: TGGTGGCTACGACGGGATT
# B8: AGAUCGU (DNA:RNA)
# RNA: B1 RNA with G25A, G27A, A28U, U29C, C30G, G31U
# DNA 1: CAATCTGAATTCCGGTCTCCC
# DNA 2: TGGTGGCTACGACGGGATT
# B9: GUAUAUG (DNA:RNA)
# RNA: B1 RNA with G26U, G27A, A28U, U29A, C30U
# DNA 1: CAATCTGAATTCCGGTCTCCC
# DNA 2: TGGTGGCTACGACGGGATT
# B10: GUGAGUC (DNA:RNA)
# RNA: B1 RNA with G26U, U29G, C30U, G31C
# DNA 1: CAATCTGAATTCCGGTCTCCC
# DNA 2: TGGTGGCTACGACGGGATT
# B11: UUCUCUG (DNA:RNA)
# RNA: B1 RNA with G25U, G26U, G27C, A28U, U29C, C30U
# DNA 1: CAATCTGAATTCCGGTCTCCC
# DNA 2: TGGTGGCTACGACGGGATT
# B12: UUAUUAA (DNA:RNA)
# RNA: B1 RNA with G25U, G26U, G27A, A28U, C30A, G31A
# DNA 1: CAATCTGAATTCCGGTCTCCC
# DNA 2: TGGTGGCTACGACGGGATT
# B13: UCGAGUG (DNA:RNA)
# RNA: B1 RNA with G25U, G26C, U29G, C30U
# DNA 1: CAATCTGAATTCCGGTCTCCC
# DNA 2: TGGTGGCTACGACGGGATT
# B14: CUUGCGU (DNA:RNA)
# RNA: GGGAGACCGGAAUUCAGAUUGUCCCUUGCGUUUAAAUCCCGUCGUAGCCACCA
# DNA 1: CAATCTGAATTCCGGTCTCCC
# DNA 2: TGGTGGCTACGACGGGATT
# B15: AGCACGA (DNA:RNA)
# RNA: B14 RNA with C25A, U26G, U27C, G28A, U31A
# DNA 1: CAATCTGAATTCCGGTCTCCC
# DNA 2: TGGTGGCTACGACGGGATT
# B16: UGCUUGC (DNA:RNA)
# RNA: B1 RNA with G25U, G27C, A28U, C30G, G31C
# DNA 1: CAATCTGAATTCCGGTCTCCC
# DNA 2: TGGTGGCTACGACGGGATT
# B17: UGCUUGU (DNA:RNA)
# RNA: B14 RNA with C25U, U26G, U27C, G28U, C29U
# DNA 1: CAATCTGAATTCCGGTCTCCC
# DNA 2: TGGTGGCTACGACGGGATT
# B18: CUGCUUG (DNA:RNA)
# RNA: B1 RNA with G25C, G26U, A28C, C30U
# DNA 1: CAATCTGAATTCCGGTCTCCC
# DNA 2: TGGTGGCTACGACGGGATT
# B19: CCCCUGC (DNA:RNA)
# RNA: B14 RNA with U26C, U27C, G28C, C29U, U31C
# DNA 1: CAATCTGAATTCCGGTCTCCC
# DNA 2: TGGTGGCTACGACGGGATT
# B20: UGCUGCU (DNA:RNA)
# RNA: B1 RNA with G25U, G27C, A28U, U29G, G31U
# DNA 1: CAATCTGAATTCCGGTCTCCC
# DNA 2: TGGTGGCTACGACGGGATT
# B21: CUGCUGC (DNA:RNA)
# RNA: B14 RNA with U27G, G28C, C29U, U31C
# DNA 1: CAATCTGAATTCCGGTCTCCC
# DNA 2: TGGTGGCTACGACGGGATT
# Biological target: T1, RBFOX1 RRM RbFoxmut (Fox-RRM*)
# Assay: EMSA; HiTS-Eq, 1 nM pool, 10 min; buffer printed only for the single-RNA assays: 10 mM Tris pH 7.5, 150 mM NaCl, 3.4 mM EDTA, 0.001% NP-40, 30 C
# Conditions: tags: His6 N-terminal (pET28a); label: 5' 32P
# How it was run: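 A pool of RNA with 7 randomized nucleotides, 5′-radiolabelled and with DNA-annealed flanks, was equilibrated at 1 nM for 10 min in 50 µL with purified RbFox RRM, wild type or mutant, across increasing protein concentrations. Free RNA was separated by 8% native PAGE, excised, reverse-transcribed, barcoded by PCR and sequenced. Relative association constants were obtained from read-count changes of each RNA species versus the control reaction and normalised to the cognate motif.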
row,Binder,binding signal
1,B1,0.369 KA relative to UGCAUGU
2,B2,0.354 KA relative to UGCAUGU
3,B3,0.118 KA relative to UGCAUGU
4,B4,0.282 KA relative to UGCAUGU
5,B5,0.159 KA relative to UGCAUGU
6,B6,0.496 KA relative to UGCAUGU
7,B7,0.331 KA relative to UGCAUGU
8,B8,0.105 KA relative to UGCAUGU
9,B9,0.199 KA relative to UGCAUGU
10,B10,0.138 KA relative to UGCAUGU
11,B11,0.0908 KA relative to UGCAUGU
12,B12,0.0751 KA relative to UGCAUGU
13,B13,0.167 KA relative to UGCAUGU
14,B14,0.154 KA relative to UGCAUGU
15,B15,0.141 KA relative to UGCAUGU
16,B16,0.264 KA relative to UGCAUGU
17,B17,0.428 KA relative to UGCAUGU
18,B18,0.423 KA relative to UGCAUGU
19,B19,0.0955 KA relative to UGCAUGU
20,B20,0.12 KA relative to UGCAUGU
21,B21,0.126 KA relative to UGCAUGU
